Reference: the supplement of paper PMC7595190
Values without a mark were called inactive.

How the values were obtained:
Assay in all cases: CellTox Green cytotoxicity fluorescence relative to DMSO vehicle (fold of vehicle RFU); higher = more cell death (loss of membrane integrity), active = 2 or more
[1] = system: CMK
In short: (§1)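 MV4-11, CMK and Kasumi-1 cells were seeded at 4.0 × 10^4 cells per well in 96-well black optical-bottom plates, with CellTox Green reagent added at seeding. Single compounds from the Selleckchem apoptosis library, diluted in DMSO, were added at final 0.01, 0.1 and 1 µM (vehicle 0.1% DMSO), then incubated at 37 °C, 5% CO2 and read at 24, 48 and 72 h (Ex 485 nm, Em 520 nm). Cytotoxicity, reflecting loss of membrane integrity, is fluorescence expressed as fold of the DMSO vehicle.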

[2] = system: Kasumi-1
In short: as §1

[3] = system: MV4-11
In short: as §1

Row | SMILES | CellTox Green cytotoxicity fluorescence ([1]; 0.01 µM, 24 h) | CellTox Green cytotoxicity fluorescence ([1]; 0.01 µM, 48 h) | CellTox Green cytotoxicity fluorescence ([1]; 0.01 µM, 72 h) | CellTox Green cytotoxicity fluorescence ([1]; 0.1 µM, 24 h) | CellTox Green cytotoxicity fluorescence ([1]; 0.1 µM, 48 h) | CellTox Green cytotoxicity fluorescence ([1]; 0.1 µM, 72 h) | CellTox Green cytotoxicity fluorescence ([1]; 1 µM, 24 h) | CellTox Green cytotoxicity fluorescence ([1]; 1 µM, 48 h) | CellTox Green cytotoxicity fluorescence ([1]; 1 µM, 72 h) | CellTox Green cytotoxicity fluorescence ([2]; 0.01 µM, 24 h) | CellTox Green cytotoxicity fluorescence ([2]; 0.01 µM, 48 h) | CellTox Green cytotoxicity fluorescence ([2]; 0.01 µM, 72 h) | CellTox Green cytotoxicity fluorescence ([2]; 0.1 µM, 24 h) | CellTox Green cytotoxicity fluorescence ([2]; 0.1 µM, 48 h) | CellTox Green cytotoxicity fluorescence ([2]; 0.1 µM, 72 h) | CellTox Green cytotoxicity fluorescence ([2]; 1 µM, 24 h) | CellTox Green cytotoxicity fluorescence ([2]; 1 µM, 48 h) | CellTox Green cytotoxicity fluorescence ([2]; 1 µM, 72 h) | CellTox Green cytotoxicity fluorescence ([3]; 0.01 µM, 24 h) | CellTox Green cytotoxicity fluorescence ([3]; 0.01 µM, 48 h) | CellTox Green cytotoxicity fluorescence ([3]; 0.01 µM, 72 h) | CellTox Green cytotoxicity fluorescence ([3]; 0.1 µM, 24 h) | CellTox Green cytotoxicity fluorescence ([3]; 0.1 µM, 48 h) | CellTox Green cytotoxicity fluorescence ([3]; 0.1 µM, 72 h) | CellTox Green cytotoxicity fluorescence ([3]; 1 µM, 24 h) | CellTox Green cytotoxicity fluorescence ([3]; 1 µM, 48 h) | CellTox Green cytotoxicity fluorescence ([3]; 1 µM, 72 h)
1 | CC(=O)O/N=C1/C(c2c(O)[nH]c3cc(Br)ccc23)=Nc2ccccc21 [BIO-acetoxime] | 1.02 | 0.999 | 0.97 | 0.981 | 0.97 | 0.981 | 0.973 | 0.945 | 1.12 | 1.05 | 1.05 | 1.04 | 1.02 | 1.04 | 1.04 | 0.974 | 1.07 | 1.11 |  |  |  |  |  |  |  |  | 
2 | CC[C@@]1(O)C(=O)OCc2c1cc1n(c2=O)Cc2cc3cc(O)ccc3nc2-1 [(S)-10-Hydroxycamptothecin] | 0.964 | 1.06 | 1.19 | 1.56 | 2.2 (active) | 2.02 (active) | 0.988 | 1.01 | 0.878 | 0.962 | 0.972 | 0.997 | 0.972 | 1.07 | 1.27 | 0.98 | 1.23 | 1.59 | 1.01 | 1.35 | 1.89 | 1.09 | 1.65 | 1.93 | 1.27 | 2.3 (active) | 2.45 (active)
3 | N#Cc1ccc(-c2c(-c3ncn[nH]3)sc(N3CCOCC3)c2C#N)c(F)c1 | 0.974 | 0.999 | 1.04 | 0.969 | 0.994 | 0.919 | 1.03 | 1.13 | 0.932 | 0.959 | 0.958 | 0.957 | 0.991 | 1.05 | 1.05 | 0.985 | 1.3 | 1.41 | 0.973 | 0.967 | 0.969 | 0.972 | 0.993 | 0.991 | 1.01 | 1.13 | 1.13
4 | CC(C)CC(NC(=O)C(Cc1ccccc1)CC(O)C(Cc1ccccc1)NC(=O)OC(C)(C)C)C(=O)NC(Cc1ccccc1)C(N)=O (stereo not drawn) | 1 | 1 | 1.03 | 0.943 | 0.922 | 0.899 | 0.947 | 0.949 | 0.919 | 0.952 | 0.963 | 0.962 | 0.943 | 0.974 | 0.946 | 0.912 | 0.993 | 1 | 0.952 | 0.964 | 0.968 | 0.937 | 0.952 | 0.944 | 0.919 | 0.947 | 0.967
5 | CC1(C)CC[C@]2(NC(=O)C(C)(F)F)CC[C@]3(C)[C@H](C(=O)C=C4[C@@]5(C)C=C(C#N)C(=O)C(C)(C)[C@@H]5CC[C@]43C)[C@@H]2C1 [Omaveloxolone] | 0.972 | 0.97 | 1 | 0.98 | 0.952 | 0.762 | 2.13 (active) | 2.33 (active) | 1.56 | 0.94 | 0.95 | 0.898 | 0.971 | 1 | 0.946 | 1.11 | 1.34 | 1.34 | 0.94 | 0.94 | 0.966 | 0.943 | 0.997 | 1.1 | 1.23 | 2.12 (active) | 2.24 (active)
6 | COc1cc(C(=O)O)ccc1NC(=O)[C@@H]1N[C@@H](CC(C)(C)C)[C@](C#N)(c2ccc(Cl)cc2F)[C@H]1c1cccc(Cl)c1F [Idasanutlin] | 0.938 | 0.944 | 0.96 | 0.943 | 0.953 | 1.01 | 0.963 | 1.01 | 0.933 | 1.01 | 0.971 | 0.962 | 0.966 | 0.949 | 0.947 | 1.01 | 1.03 | 1.03 | 0.983 | 0.967 | 0.97 | 0.971 | 0.958 | 0.972 | 0.967 | 1.03 | 1.1
